# Source: PubChem BioAssay (The Scripps Research Institute Molecular Screening Center)
# This is a sample that favours compounds with a hit; in the whole collection about 3.5% have one here.
# MITF inh – human MITF inhibition, primary screen | AlphaScreen MITF homodimerization, bead proximity signal | inhibition, % at 2.6 µM | AID 1259374 | actives 0.91% (n = 650,000); in the data active = inhibition above about 50%;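 also: 0% = vehicle wells with protein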
# Target sequence (O75030 whole entry, looked up): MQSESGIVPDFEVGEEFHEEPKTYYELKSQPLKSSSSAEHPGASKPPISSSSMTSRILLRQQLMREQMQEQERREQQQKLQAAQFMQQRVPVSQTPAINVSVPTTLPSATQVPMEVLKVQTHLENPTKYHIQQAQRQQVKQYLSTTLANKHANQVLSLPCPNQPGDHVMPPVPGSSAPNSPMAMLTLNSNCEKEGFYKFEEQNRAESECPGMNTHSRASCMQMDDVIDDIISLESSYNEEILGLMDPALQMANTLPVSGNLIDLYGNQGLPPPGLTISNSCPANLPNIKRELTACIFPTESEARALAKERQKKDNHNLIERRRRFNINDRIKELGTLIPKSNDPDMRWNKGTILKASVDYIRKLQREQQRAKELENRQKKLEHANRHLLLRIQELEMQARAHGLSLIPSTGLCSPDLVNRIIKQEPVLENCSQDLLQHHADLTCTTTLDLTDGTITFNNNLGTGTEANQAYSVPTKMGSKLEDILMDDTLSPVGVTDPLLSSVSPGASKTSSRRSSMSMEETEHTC
# TEAD-YAP inh – TEAD-YAP interaction inhibition. inhibition, % at 9.12 µM. actives 1.4% (n = 640,000). AID 1259422. HEK-TIYL cells, TEAD-Gal4/YAP UAS-luciferase luminescence; in the data active = inhibition above about 32%;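 also: 0% = median of test compound wells and 100% = reference inhibitor wells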
# GPR151 activ – activators of human GPR151. activation, % at 11.2 µM. Q8TDV0. actives 1% (n = 650,000). PathHunter beta-arrestin GPR151 cells, luminescence; in the data active = activation above about 4.9%;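 also: 0% = median of compound wells and 100% = cells with positive control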
# FBW7 act – human FBW7 E3 ligase activation, primary screen. AlphaScreen FBW7–phospho-cyclin E peptide binding, activator screen. Q969H0. normalized activity (activation), % at 26.1 µM. actives 0.13% (n = 650,000); in the data active = normalized activity above about 1.9%;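 also: purified mutant Fbw7 with reduced substrate affinity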
# GPR151 conf act – human GPR151 activation, confirmation screen. shares compounds with GPR151 activ. GPR151 PathHunter beta-arrestin cells, luminescence, 90 min; % of EA-reagent control over plate median. activation, % at 11.2 µM. 6,700 tested, under 10 active;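 active = mean percent activation across replicates above the confirmation screen cutoff of 4.91%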
# GPR119 ag – GPR119 activation, counter-screen for GPR151 activators; actives 0.3% (n = 6,700); shares compounds with GPR151 activ; GPR119 PathHunter beta-arrestin cells, luminescence, 90 min; 0 = compound-well median, 100 = enzyme-acceptor control; activation, % at 11.2 µM;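 active = mean percent activation in the counterscreen above 29.09%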;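 also: counterscreen on off-target GPR119 to flag nonselective hits from the GPR151 activator screen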
# An asterisk follows results filed as active; . = no result shown; ! = repeats disagree.
SMILES,MITF inh,TEAD-YAP inh,GPR151 activ,FBW7 act,GPR151 conf act,GPR119 ag
O=C(Nc1ccc(N2CCOCC2)cc1)C1CCN(c2ccc(Cl)nn2)CC1,9.2,9.0,6.0*,-0.1,-0.5,5.1
O=C(NCc1ccc2c(c1)OCO2)c1nnc(-c2cccc(Cl)c2)o1,0.1,-7.4,-0.5,0.1,.,.
COc1ccc2cc(C(c3nnnn3C(C)(C)C)N3CCCCC3)c(=O)[nH]c2c1 (configuration not stated),1.8,7.1,1.3,0.0,.,.
C=Cc1ccc(Cn2c(C)c(CNCCC3=CCCCC3)c(C(=O)O)c2C)cc1,15.5,-2.1,6.3*,0.1,-0.8,-8.5
COc1ccc(NC(=O)c2ccc(C(=O)Nc3ccc(OC)cc3)nc2)cc1,3.3,5.3,1.5,0.0,.,.
CCOc1ncccc1C(=O)NC1(C)CCS(=O)(=O)C1 (configuration not stated),-13.0,-1.2,6.2*,0.0,-1.3,-5.0
COc1cc(N)c(Cl)cc1C(=O)OCCOc1ccc(Br)cc1,7.3,3.9,19.8*,0.0,-0.6,0.4
CCOc1ccc(NC(=O)C(CC(=O)O)C(C)c2ccccc2)cc1 (configuration not stated),3.8,16.2,0.1,0.0,.,.
CCCN1C(=O)c2ccc(C(=O)NC3=NCCS3)cc2C1=O,1.3,-11.1,9.5*,-0.1,-0.7,-3.9
Cc1cc(C)c(/C=C2\SC(N)=NC2=O)c(C)c1,-4.0,-3.2,7.8*,0.2,-0.1,-1.4
CCC(=O)N1CCC[C@@H]2CN(C(=O)/C=C/c3cccs3)CC[C@H]21,-1.8,-17.3,5.6*,0.1,0.4,-2.4
CCOC(=O)c1ccc(-n2c(C)cn3c4c(=O)n(CCC(C)C)c(=O)n(C)c4nc23)cc1,1.4,9.6,5.1*,0.1,-0.4,4.5
CC(C)(C)C(=O)/C=C(\N)Cc1ccccc1,-5.8,7.6,8.1*,-0.1,-0.5,-0.7
NS(=O)(=O)c1ccc(CNC(=O)Nc2ccc(Br)cc2Cl)cc1,11.9,-8.8,8.7*,0.0,-0.8,-13.5
COC(=O)c1ccccc1NC(=O)C/C(C)=N/NC(=O)CC#N,6.7,1.5,3.3,0.0,.,.
CC(C)(C)C1=NN(CC(=O)Nc2nccs2)C(=O)c2cc3ccccc3n2C1,-15.5,-2.9,6.1*,0.2,0.1,8.1
CCC(C)CC(=O)Nc1nc2c(s1)C(=O)CC(C(=O)N(C)C(C)C)C2 (configuration not stated),-1.3,-6.5,7.1*,0.1,0.1,0.5
CCCCNC(=O)CCc1nc2ccccc2n(Cc2ccccc2F)c1=O,-1.3,6.9,1.9,-0.2,.,.
O=C(NNC(=S)NCc1ccccc1)c1ccc(Br)o1,3.2,6.6,6.3*,0.0,-0.7,-2.9
CN(C)CCOC1=Cc2ccccc2Sc2ccc(Cl)cc21,12.4,.,5.7*,0.7,0.2,-6.4
Cc1cccc(-n2ccnc2SCC(=O)Nc2ccc(F)cc2F)c1C,-4.1,-5.4,9.3*,-0.3,0.5,-4.2
CCCCCCCNS(=O)(=O)c1cccc([N+](=O)[O-])c1,8.4,3.2,1.5,0.0,.,.
CCOC(=O)N1CCN(Cc2cccc(C)c2)CC1,14.6,4.7,-0.1,0.3,.,.
O=S(=O)(NCc1cccs1)c1ccc(-c2ccc(S(=O)(=O)NCc3cccs3)cc2)cc1,-4.5,4.2,0.2,0.1,.,.
CN1C(=O)c2ccc(C(=O)Nc3ccccc3I)cc2C1=O,5.7,9.2,5.2*,-0.1,-0.1,-1.3
SMILES,MITF inh,TEAD-YAP inh,GPR151 activ,FBW7 act,GPR151 conf act,GPR119 ag
COc1ccc(S(=O)(=O)N2CCC(C(=O)c3ccc(Cl)cc3)CC2)cc1,-3.5,10.0,1.2,0.0,.,.
C#C[C@]1(O)CC[C@H]2[C@@H]3CCC4=CC(=O)CC[C@@H]4[C@H]3CC[C@@]21C,26.0,.,0.0,0.1,.,.
CC1=C(C(=O)Nc2ccccn2)C(c2ccc([N+](=O)[O-])cc2)C2=C(CCCC2=O)N1 (configuration not stated),9.7,-12.1,1.7,0.0,.,.
COc1ccc(/C=C2\Oc3c(ccc(O)c3CN3CCCC3)C2=O)cc1,14.7,2.2,-0.1,-0.1,.,.
CCN1CCN(C2CCN(Cc3cccc([N+](=O)[O-])c3)CC2)CC1,22.8,7.6,2.1,-0.3,.,.
N#C/C(=C\c1ccc(-c2ccccc2C#N)o1)C(N)=S,-0.2,1.2,6.0*,0.0,0.1,1.5
COc1ccc(N2CCN(C3CC(=O)N(c4ccc(C(=O)O)cc4)C3=O)CC2)cc1 (configuration not stated),12.7,5.2,6.0*,0.2,0.1,4.0
CNC(=O)CSc1nnc(COc2ccccc2OC)n1C,-8.3,1.6,0.4,0.1,.,.
O=C(CN1C(=O)c2cccc([N+](=O)[O-])c2C1=O)OCc1ccc(Cl)cc1,2.2,-1.0,7.3*,0.6,-0.2,-8.2
O=C1C2ON(c3ccccc3)C(c3ccco3)C2C(=O)N1c1ccccc1 (configuration not stated),7.9,1.3,-0.5,0.2,.,.
OC(CNCC1CCCO1)COc1ccc(OCC(O)CNCC2CCCO2)cc1 (configuration not stated),9.2,2.0,1.1,0.0,.,.
COc1ccc(NC2CC(=O)N(c3ccc(Cl)c(C(F)(F)F)c3)C2=O)cc1 (configuration not stated),2.9,14.7,6.0*,0.0,-0.4,-8.4
CCCCOc1cccc(C2C3=C(CC(C)(C)CC3=O)Nc3ccccc3N2C(=O)CC)c1 (configuration not stated),-5.3,-4.8,-0.6,-0.3,.,.
O=C(NC1CCCCC1)C(c1ccncc1)N(C(=O)C(F)(F)F)C1CC1 (configuration not stated),11.0,-3.8,0.7,-0.1,.,.
CCc1cc2c(=O)c(-c3ccc4c(c3)OCO4)c(C)oc2cc1O,10.7,-3.3,-0.1,-0.1,.,.
Brc1cccc(OCCCCN2CCNCC2)c1,48.3,0.2,-0.1,-0.2,.,.
Cc1cc(NCCCN2CCOCC2)nc(-c2ccc(N(C)C)cc2)n1,6.2,8.1,0.5,0.1,.,.
CN(C)c1cccc(Nc2nc(N)c3ncn(-c4ccsc4)c3n2)c1,8.5,9.9,-1.4,0.2,.,.
CCCCC/C=C/C=C1/C=CC(=O)[C@@H]1C/C=C\CCCC(=O)O,26.1,.,1.1,.,.,.
CC(C)C(Br)C(=O)Nc1cccc(C(F)(F)F)c1 (configuration not stated),-5.5,-1.4,0.7,0.0,.,.
CCc1ccccc1Nc1nncc(=O)[nH]1,-1.0,10.5,7.2*,0.0,-1.6,-9.5
CN(CCC#N)CC1Cc2ccccc2O1 (configuration not stated),11.4,4.1,0.3,0.0,.,.
